CYP2C19 act – activators of human cytochrome P450 2C19. recombinant CYP2C19, luciferin-H EGE luminescence; hits give high values; 0 = fully inhibited enzyme, 1 = untreated enzyme. activation factor at 5 µM. 96,000 tested, under 10 active. AID 1025;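 active = activation factor of at least 2 at 5 µM in the primary screen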;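 also: 0 = wells with 2.5 mM tranylcypromine and 1 = vehicle-only wells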
Target sequence (P33261 whole entry, looked up): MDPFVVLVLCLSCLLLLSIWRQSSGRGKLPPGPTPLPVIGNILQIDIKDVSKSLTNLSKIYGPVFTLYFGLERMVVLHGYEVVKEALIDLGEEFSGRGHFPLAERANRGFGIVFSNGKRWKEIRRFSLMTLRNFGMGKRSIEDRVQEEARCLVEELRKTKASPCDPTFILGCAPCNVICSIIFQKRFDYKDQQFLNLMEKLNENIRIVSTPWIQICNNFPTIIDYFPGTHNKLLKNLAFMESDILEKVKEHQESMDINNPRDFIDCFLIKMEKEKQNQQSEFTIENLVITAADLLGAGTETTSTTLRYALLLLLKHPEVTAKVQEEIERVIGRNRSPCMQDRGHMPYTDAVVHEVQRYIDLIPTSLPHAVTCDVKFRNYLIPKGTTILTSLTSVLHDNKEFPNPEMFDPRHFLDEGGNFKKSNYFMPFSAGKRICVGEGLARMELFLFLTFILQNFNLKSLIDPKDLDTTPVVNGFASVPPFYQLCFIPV
CYP2C19 inh – human CYP2C19 inhibition | CYP2C19 Supersomes, luciferin-H EGE luminescence, 30 min | AID 778 | P33261 | 96,000 compounds, 21% hits | inhibition, % at 5 µM;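 active = CYP2C19 inhibition above a set limit at 5 µM in the primary screen, cut at about 50% in these data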;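 also: plate controls were negative control wells for no effect and 2.5 mM tranylcypromine positive control for full effect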
Cav3 T inh – blocks human Cav3.2 T-type calcium channel. Cav3.2-expressing cells, Fluo-4 calcium fluorescence FDSS; hits give low values. 100,000 compounds, 4% hits. B-score at 10 µM;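 active = single-dose well whose peak fluorescence ratio is a statistical outlier from its plate by either plate-standardised score or position-corrected B-score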
CYP2C9 inh – inhibitors of human CYP2C9. CYP2C9 Supersomes, luciferin-H conversion, luminescence. P11712. 96,000 compounds, 20% hits. AID 777. inhibition, % at 5 µM;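 active = blocking of liver enzyme CYP2C9 beyond about 50% at 5 µM, limit read from the data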
CYP2C9 activ – increases human cytochrome P450 2C9 activity | P11712 | 96,000 compounds, 1.4% hits | recombinant CYP2C9, luciferin-H conversion, luminescence; hits give high values; factor 1 = untreated enzyme, 0 = blocked | activation factor at 5 µM;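 active = activation factor of 2 or more for CYP2C9 at a 5 µM dose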;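 also: 0 = sulfaphenazole-blocked wells and 1 = vehicle-only wells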
* marks the source's active call; other numbers are inactive results; x = no result shown. Sampled rows, rich in hits. Any-hit rate of the full collection: about 27%.

SMILES | CYP2C19 act | CYP2C19 inh | Cav3 T inh | CYP2C9 inh | CYP2C9 activ
COc1ccc(N2CCN(C(=O)CCCn3c(=O)[nH]c4cc(Cl)ccc4c3=O)CC2)cc1 | 0.7 | 29 | 1.4 | 53* | 0.5
O=C(c1ccc2c(c1)OCO2)N1CCCC(c2ccccc2)C1 (stereo unspecified) | 0.1 | 87* | -1.2 | 8 | 0.9
O=C(OCc1c(Cl)cccc1Cl)c1cccnc1Cl | 0.5 | 52* | -1.3 | -78 | 1.8
COC(=O)C1=C(C(=O)OC)[C@@H]2N(C)c3ccc(OC)cc3[C@@]23C[C@@H](C(=O)OC)N(S(=O)(=O)c2ccc(OC)cc2)C3=N1 | x | x | -0.64 | x | x
O=C(NCc1ccccc1Cl)c1cnn2cccnc12 | 0.6 | 41 | 0.65 | -68 | 1.7
CCOC(=O)N1CCN(C(=O)CSc2nc3c(cnn3-c3ccccc3)c(=O)[nH]2)CC1 | 0.8 | 22 | 1.5 | 67* | 0.3
O=C(/C(=C/O)N=Nc1ccc(Cl)cc1)c1ccncc1 | 0.3 | 66* | -1.2 | 46 | 0.5
Cc1cccc(NC(=O)N2CCN(Cc3ccccc3)CC2)c1 | x | x | 0.053 | x | x
CCOc1cc(NC(=O)c2ccccn2)c(OCC)cc1NC(=O)CC(C)C | 0.7 | 32 | -0.039 | 44 | 0.6
Cc1cccc(NC(=O)CSc2nnc(-c3ccco3)o2)c1C | 0.8 | 24 | 0.85 | 18 | 0.8
CCOC(=O)C1CCCN(C(=O)c2cc3c(-c4cccc(OC)c4)nn(C)c3s2)C1 (stereo unspecified) | 0.6 | 37 | -4.2* | 68* | 0.3
CCOc1c(Cl)cc(CNCC(C)C)cc1OC | 0.3 | 71* | 1.4 | 1 | 1
CC(N)C12CC3CC(C1)CC(C(C)N)(C3)C2 (stereo unspecified) | 1.2 | -23 | 0.64 | -20 | 1.2
Cc1c(C(=O)N(C)C)sc(NC(=O)c2cccc([N+](=O)[O-])c2)c1C#N | 1.2 | -23 | 0.64 | -11 | 1.1
O=C1C=C(Nc2cccc(O)c2)CC(c2ccco2)C1 (stereo unspecified) | x | x | 0.07 | x | x
O=C(Nc1ccc(F)cc1F)N1CCN(c2ncccn2)CC1 | 0.3 | 70* | 0.25 | 14 | 0.9
COc1ccc(CN(C)C(c2ccccc2)c2nnnn2-c2ccccc2C)c(OC)c1C (stereo unspecified) | 0.1 | 94* | x | 79* | 0.2
CCOc1cccc(N2C(=O)CC(NCc3ccc(S(N)(=O)=O)cc3)C2=O)c1 (stereo unspecified) | 1.1 | -12 | -0.34 | -9 | 1.1
CCn1c(CNC(=O)COc2ccc(C(C)C)cc2)nnc1SCC(=O)Nc1ccccc1F | 0.5 | 53* | -1.9 | 71* | 0.3
COc1cccc(C(=O)OCCN2C(=O)c3ccccc3C2=O)c1OC | 0.1 | 90* | 0.39 | 35 | 0.7
COc1ccc(CC(=O)Nc2ccc(-c3csc(C)n3)cc2)cc1 | 0.8 | 22 | -0.87 | 17 | 0.8
COc1ccccc1-n1cnnc1SCC(=O)Nc1ncc(Cl)cc1Cl | 0.7 | 27 | 0.63 | -7 | 1.1
Cc1cccc(C(=O)NNC2=C(C(=O)C(F)(F)F)CCC2)c1O | 1.1 | -11 | -8* | 94* | 0.1
CN(C)CCCNC(=O)c1ccc(Cl)c(S(=O)(=O)N(C)c2ccccc2)c1 | 0 | 97* | 0.4 | -5 | 1
CCCOc1ncnc2c1[nH]c1ccccc12 | 0.8 | 22 | x | 18 | 0.8
SMILES | CYP2C19 act | CYP2C19 inh | Cav3 T inh | CYP2C9 inh | CYP2C9 activ
COC(=O)c1ccc(N2C(=O)CC(N(C)CCc3ccc(OC)c(OC)c3)C2=O)cc1 (stereo unspecified) | 0.4 | 62* | -0.044 | 54* | 0.5
CC(=O)Nc1ccc(NS(=O)(=O)c2cccc3ccccc23)cc1 | 0.1 | 89* | -1.6 | 29 | 0.7
O=C(c1ccccc1)N1CCCCC(S(=O)(=O)c2ccc3ccccc3c2)C1=O (stereo unspecified) | 0.5 | 54* | -1.7 | -62 | 1.6
O=C(N1CCOCC1)N1CCN(c2ccccn2)CC1 | 1.1 | -7 | 0.26 | -12 | 1.1
COC(=O)c1ccc(CC(=O)c2ccc(O)cc2O)o1 | 0.7 | 31 | 0.23 | 52* | 0.5
O=C1C2C3C=CC(C3)C2C(=O)N1/N=C/c1cc(Br)cc([N+](=O)[O-])c1O (stereo unspecified) | 1.1 | -6 | -2.5 | 41 | 0.6
COC(=O)c1ccccc1NC(=O)CCNC(=O)Cn1cnc2ccccc2c1=O | 1.2 | -15 | 0.027 | 10 | 0.9
CCCCCC(=O)Nc1cccc(C2=NOC3(C2)C[C@@H](C(N)=O)N(C(=O)C2(C)CC2)C3)c1 (stereo partly specified) | x | x | 0.73 | x | x
CCOC(=O)c1ccc(Nc2cc(C)nc(-c3ccccc3O)n2)cc1 | 0.6 | 36 | -0.26 | 57* | 0.4
O=c1ccn(CCOc2ccc(Cl)cc2)c(=O)[nH]1 | 0.4 | 59* | 0.25 | 42 | 0.6
Cc1cccc(NC(=O)Cc2coc3ccc4ccccc4c23)n1 | 0.1 | 88* | -3.6 | -127 | 2.3*
CCOC(=O)C1=NNC(C(=O)c2ccc(C)cc2)C1c1ccc(OC)cc1 (stereo unspecified) | 0.5 | 48 | -3.8 | 32 | 0.7
CCOC(=O)c1ccccc1NC(=O)CSc1nc2ccccc2n1CC(=O)N1CCCC1 | 0.2 | 82* | -0.1 | 87* | 0.1
COc1cccc(C(=O)Nc2ccc(C)cc2)c1 | 0.8 | 24 | 0.25 | -6 | 1.1
COc1ccc(N=C2S/C(=C\c3cc(C)n(C)c3C)C(=O)N2C)cc1 | 0.5 | 51* | -1.7 | 55* | 0.4
Cc1nc(SCC(=O)Nc2ccc(F)cc2)c2oc3ccccc3c2n1 | 0.6 | 40 | -0.029 | 84* | 0.2
CC(=O)Nc1cccc(NC(=O)c2c(-c3c(Cl)cccc3Cl)noc2C)c1 | 0.2 | 82* | 0.17 | 87* | 0.1
CC(C)Cn1c(-c2nn(C)cc2Cl)n[nH]c1=S | 0.4 | 57* | -0.85 | 0 | 1
CCCNC(=O)c1ccccc1NC(=O)c1ccccc1N(C)S(=O)(=O)c1ccc(C)cc1 | x | x | -4.7* | x | x
CC(=O)OCC(=O)NCc1ccc2c(c1)OCO2 | 0.9 | 5 | -0.61 | -3 | 1
Cc1ccc(C(=O)Cn2cnc3ccccc3c2=O)cc1 | x | x | -0.32 | x | x
Cc1ccc(C(=O)/C=C/c2ccc(-c3ccccc3[N+](=O)[O-])o2)cc1 | 0.7 | 29 | 0.26 | 58* | 0.4
CCNc1nc2nonc2nc1NCC | 1.1 | -14 | 1.3 | -160 | 2.6*
Cc1ccc(Cn2cccc(NC(=O)NC3CCCCC3)c2=O)cc1 | 0.4 | 65* | -4.1 | 33 | 0.7
Cc1cc(Br)c(S(=O)(=O)NCCN2CCOCC2)cc1C | 0.6 | 41 | 0.86 | -14 | 1.1
CCC(=O)NS(=O)(=O)c1ccc(-c2c(-c3ccccc3)noc2C)cc1 | x | x | -0.38 | x | x
CCOC(=O)C1CCN(C(=O)c2cc3c(-c4ccc(OC)c(OC)c4)nn(C)c3s2)CC1 | 0.1 | 92* | 1.1 | 95* | 0.1
Cn1c(=O)c2c(nc(SCc3cccnc3)n2Cc2ccc(F)cc2)n(C)c1=O | 0.7 | 26 | -2.5 | 41 | 0.6

From PubChem BioAssay
